# In PubChem BioAssay AID651635 (National Center for Advancing Translational Sciences (NCATS), 2013):
# Among all 400,000 compounds or so, about 1,900 (0.47%) were called active. Not shown: some 14% with an inconclusive outcome. This is one part of a sample in which actives are shown more often than they occur. The call rests on the fitted dose curve; in most records, active means well fitted cell-killing curve with a large enough effect; inconclusive means small, poorly fitted or top-dose-only effect, or effect the other way; inactive means no such curve, though single readings can be large or run the other way.
# Experiment: Viability Counterscreen for Primary qHTS for Inhibitors of ATXN expression; further: nearly all actives have a fitted effect of over 40% in size
# Details: S2 cells (HEK-293 line with an ATXN2-luciferase reporter) viability, CellTiter-Fluor protease fluorescence, 24 h; series mostly up to 56.7 µM; activity change, negative = cytotoxicity: at the top concentration
# Description: Spinocerebellar ataxia type 2 (SCA2) is a multisystem neurodegenerative disease caused by a dominantly-acting mutation leading to expansion of a polyQ domain in the ataxin-2 protein (ATXN2). SCA2 patients develop progressive ataxia and later lose function in other neuronal systems. Prominent parkinsonian signs develop in some patients. Similar to many neurodegenerative disorders, no symptomatic or disease-modifying treatments are known.
# The primary objective of the proposed research is to identify compounds inhibiting ATXN2 expression and to test them for efficacy in SCA2 mouse models. To this end, we have developed a cell-based assay paired with an in vivo mouse model using identical luciferase expression constructs. This approach takes advantage of an ATXN2-luciferase transgene, with the luciferase gene flanked by the upstream and downstream portions of the ATXN2 gene. This primary assay was tested against the NIH Molecular Libraries Small Molecule Repository (MLSMR).
# NIH Chemical Genomics Center [NCGC]
# NIH Molecular Libraries Probe Centers Network [MLPCN]
# Assay Submitter (PI): Daniel Scoles, University of Utah
# PROTOCOL TABLE (as described by Inglese J, Shamu CE and Guy RK. 2007)
# SEQUENCE No. (e.g., 1, 2, 3, etc.); […] (e.g., Cells, Incubation, Reagent, etc.); VALUE; DESCRIPTION.
# 1; Cells; 4 uL; white, solid bottom, 1536-well Greiner assay plate.
# 2; Incubation; 2 hr; 37 degree C in 5% humidified CO2.
# 3; Compounds; 23 nL; Kalypsis pintool (Wako USA) equipped with a 1536-well pin head.
# 4; Incubation; 24 hr; 37 degree C in 5% humidified CO2.
# 5; Reagent; 1 uL; Gly-Phe-7-Amino-4-trifluoromethylcoumarin.
# 6; Incubation; 30 min; 37 degree C in 5% humidified CO2.
# 7; Detection; Fluorescence; ViewLux plate reader (PerkinElmer).
# 8; Reagent; 3 uL; SteadyGlo luciferase solution (Promega).
# 9; Incubation; 5 min; room temperature.
# 10; Detection; Luminescence; ViewLux plate reader (PerkinElmer).
# NOTES (numbers refer to Sequence numbers above)
# 1. S2 cells expressing ATXN2-luciferase reporter were suspended in phenol-red free DMEM and dispensed in assay plates using a Multidrop Combi dispenser (Thermo Fisher Scientific).
# 2. Assay plates were incubated. Evaporation was prevented by covering assay plates with metal lids containing holes to allow gas diffusion.
# 3. […] Vehicle-only plates, with DMSO being pin-transferred to columns 5-48, were inserted uniformly at the beginning and the end of each library to monitor and record any shifts in assay performance.
# 5. 125 uM Gly-Phe-7-Amino-4-trifluoromethylcoumarin (MP Biomedicals) working concentration was used at a final concentration of 25 uM.
# 7. To assess cell viability; the assay plates were read using the ViewLux high-throughput CCD imager (PerkinElmer), wherein single end-point fluorescence measurement was acquired (excitation 405/10; emission 540/25 nm).
# 8. Detection reagent SteadyGlo Luciferase (Promega) was added to the assay plate.
# 10. Luminescence is then measured on the ViewLux imager equipped with a clear emission filter using a 2 sec exposure. All screening operations were performed on a fully integrated robotic system (Kalypsys) containing one RX-130 and two RX-90 anthropomorphic robotic arms (Staubli).
# Inglese J, Shamu CE and Guy RK, Reporting data from high throughput screening of small molecule libraries, Nature Chemical Biology, 2007, 3(8): 438-441. doi.org/10.1038/nchembio0807-438.
# Potency means the concentration at half of the fitted maximal effect.
Compound,Potency,"activity change, negative = cytotoxicity"
CC(=O)NC(=O)NC(C)Cc1ccccc1 (stereo not given),,-18.5% (inactive)
O=C(Cn1c(=O)n(CC2CS2)c2ccccc21)N1CCCCC1 (stereo not given),,-4.21% (inactive)
CC(=CCOc1ccc2ccc(=O)oc2c1)C1=CC(=O)C(C)(C)O1,,-34.9% (inactive)
COc1cccc(-c2ccc(O)c(CNC3CN4CCC3CC4)c2)n1 (stereo not given),,5.68% (inactive)
COc1ccccc1C(=O)N[C@@H]1c2ccccc2C2(CCN(Cc3nc(C(C)C)cs3)CC2)[C@H]1O,35.5 µM (active),
Cc1ccsc1C(=O)C1CCCN(Cc2ccc(O)cc2)C1 (stereo not given),,-7.9% (inactive)
CN(Cc1cccc2ncccc12)C(=O)c1cnn(-c2nccc(-c3ccccc3F)n2)c1C1CC1,22.4 µM (active),
CCCOC(=O)c1cncn1C(C)c1ccccc1 (stereo not given),,0.735% (inactive)
CCC(=NCCc1ccccc1)c1c(O)n(C2CCCCC2)c(=O)[nH]c1=O,,-28.9% (inactive)
NCC(O)c1ccc(O)cc1 (stereo not given),inactive,
CCOP(=O)(OCC)C(O)c1ccc(OC)cc1OC (stereo not given),,-10.4% (inactive)
Cc1ccc(Cl)cc1N1CCN(C(=O)C2CCC(CNS(=O)(=O)c3cccs3)CC2)CC1 (stereo not given),,-31.8% (inactive)
CC(Cc1ccccc1)NC=O (stereo not given),,-23.5% (inactive)
CC(Cc1ccccc1)NCCC(c1ccccc1)c1ccccc1 (stereo not given),20 µM (active),
O=c1[nH]c2ccccc2n1C1CCN(C(c2ccccc2)c2nnnn2Cc2ccccc2)CC1 (stereo not given),7.08 µM (active),
Cc1cc(-c2ccc(N)c(C)c2)ccc1N,,-2.03% (inactive)
CC1N=C(N)OC1c1ccccc1 (stereo not given),,-1.45% [at 114 µM] (inactive)
O=C(CSc1ccccc1)Nc1ccc(C(=O)Nc2cccc(O)c2)cc1,,-57.2% (inactive)
CCN1C[C@@]2(COC)CC[C@H](OC)[C@]34[C@@H]1[C@]1(OCO[C@@]15C[C@@H](OC)C1C[C@H]3[C@H]5[C@@H]1OC)[C@H](O)[C@@H]24,,-11% [at 25.4 µM] (inactive)
Cc1nnc(NC(=O)c2cccn(Cc3cccc(F)c3)c2=O)s1,,-19.4% (inactive)
CO[C@]12CC[C@@]3(C[C@@H]1[C@](C)(O)C(C)(C)C)[C@@H]1Cc4ccc(O)c5c4[C@@]3(CCN1CC1CC1)[C@H]2O5,35.5 µM (active),
C[C@]12CC[C@H](O)C[C@@H]1CC[C@H]1[C@H]2CC[C@]2(C)C(=O)CC[C@@H]12,inactive,
CN1[C@@H]2CC[C@H]1CC(OC(=O)c1cc(Cl)cc(Cl)c1)C2 (stereo not given in full),,-11.7% (inactive)

Compound,Potency,"activity change, negative = cytotoxicity"
CC(C)=C[C@@H]1[C@@H](C(=O)OCc2coc(Cc3ccccc3)c2)C1(C)C,,9.08% (inactive)
O=P1(N(CCCl)CCCl)NC(OO)CCO1 (stereo not given),,3.6% (inactive)
Cc1cc(OCc2cc(C(=O)O)oc2C)c2c3c(c(=O)oc2c1)CCCC3,,7.94% (inactive)
Oc1ccc2c3c1OC1[C@H](O)CC[C@@]4(O)[C@@H](C2)N(CC2CC2)CC[C@]314 (stereo not given in full),inactive,
COC(=O)C1=C(c2ccc(Cl)c(C(F)(F)F)c2)C[C@@H]2CC[C@H]1N2C(=O)NC1CC1,,-40.4% (inactive)
Cc1ccc(N2C(=O)NC(=O)C(CCc3ccncc3)(Cc3cccc(Cl)c3Cl)C2=O)cc1 (stereo not given),,-29.8% (inactive)
COC(=O)C1=C(c2ccc(F)cc2OCc2ccccc2)C[C@@H]2CC[C@H]1N2C(=O)NCc1ccc2[nH]ccc2c1,,-34.1% (inactive)
CCOC(=O)[C@]12Cc3cc(OC)ccc3[C@H]1N(C(C)C)C(=O)c1ccccc12,11.2 µM (active),
Clc1ccc([C@@H]2C[C@H]3CC[C@@H]2N3)cn1,,-15.3% [at 114 µM] (inactive)
CCCCC1C(=O)NC(=O)N(C2CCCCC2)C1=O (stereo not given),,-8.69% (inactive)
CC1=C(C(=O)O)N2C(=O)[C@@H](N)[C@H]2SC1,,3.3% [at 25.4 µM] (inactive)
Cc1ccc(Cn2nnnc2CN2CCC(n3nnc4ccccc43)CC2)cc1,,-3.67% (inactive)
CC[C@H]1CN2CCc3cc(OC)c(OC)cc3[C@@H]2C[C@@H]1C[C@H]1NCCc2cc(OC)c(OC)cc21,39.8 µM (active),
CCOC(=O)c1c(-c2ccccc2)oc2ccc(OC(=O)N(C)C)cc12,,4.74% (inactive)
CCOC(=O)[C@]12Cc3ccccc3[C@H]1N(C1CCCCC1)C(=O)c1cc(OC)ccc12,10 µM (active),
C[C@H]1CC[C@@]2(NC1)O[C@@H]1C[C@H]3[C@@H]4CC=C5C[C@@H](O)CC[C@]5(C)[C@@H]4CC[C@]3(C)[C@@H]1[C@@H]2C,,-10.1% [at 25.4 µM] (inactive)
C[C@]12CC[C@@H]3C(=CCc4cc(O)ccc43)[C@@H]1CCC2=O,,-14% [at 25.4 µM] (inactive)
CC[N+]1(CCOC(=O)C(O)(c2ccccc2)c2ccccc2)CCCCC1,,16.1% (inactive)
CCN1C[C@]2(C)CC[C@H](O)[C@@]34[C@@H]5CC6[C@@H](OC)C[C@@](O)([C@@H]5[C@@H]6O)[C@H](C[C@@H]23)[C@H]14,,-4.51% [at 25.4 µM] (inactive)
CCOC(=O)c1c(C)c(C(=O)N2CCC3(CC2)OCCO3)c(C)n1CC,,-18.8% (inactive)
O=c1[nH]c2ccccc2n1C1CCN(C(c2ccnc3ccccc23)c2nnnn2Cc2ccccc2)CC1 (stereo not given),12.6 µM (active),
CN(C)c1ccc(/C=C2\CC3C4CC=C5CC(O)CCC5(C)C4CCC3(C)C2=O)cc1 (stereo not given),,-18.1% (inactive)
